# Data published in PubChem BioAssay (Tox21).
# Results filed as inconclusive are left out. Entries that show only a call come without a potency. The source made the active and inactive calls. Calls come from the whole dose curve; as a rule, active = well fitted curve in the direction sought with a large enough effect in the repeat runs; inconclusive = weak or mixed curves; inactive = no such curve, though single readings can be large; an effect the other way counts as inactive or inconclusive.
# Experiment: qHTS assay to identify small molecule antagonists of the thyroid receptor (TR) signaling pathway - cell viability counter screen (AID 743064); note: nearly all actives have a fitted effect of over 50% in size
# Settings: GH3.TRE-Luc viability, CellTiter-Fluor, 24 h; series mostly up to 70.3 µM
# Method in brief: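 GH3.TRE-Luc cells, 4 h pre-plating; cpd + T3 1 nM final; 37 °C 23.5 h; CellTiter-Fluor 30 min; fluorescence read.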
# Potency is the fitted concentration of half-maximal effect.
row,SMILES,Potency
1,NC(=O)Nc1ccccc1,inactive
2,CCCc1cc(C(N)=S)ccn1,inactive
3,CC(C(=O)O)c1ccc(CC2CCCC2=O)cc1 (stereo not given),inactive
4,CC(C)(C)NCCNC(C)(C)C,inactive
5,C=C1CC[C@H]2C[C@@H]1C2(C)C,inactive
6,OCCCC1CCCCC1,inactive
7,CCN1CCC[C@H]1CNC(=O)c1c(O)c(Cl)cc(Cl)c1OC,inactive
8,COCCCOCCCOC,inactive
9,CC(=O)Nc1ccc(S(N)(=O)=O)cc1,inactive
10,CN1CCC(=C2c3ccccc3CC(=O)c3sccc32)CC1,15 µM (active)
11,Cc1ccc(C#N)cc1,inactive
12,N=c1nc(N2CCCCC2)cc(N)n1O,inactive
13,CC(C)c1cc2c(cc1S(=O)(=O)O)[C@@]1(C)CCC[C@@](C)(C(=O)O)[C@@H]1CC2,inactive
14,Nc1ccc(S(=O)(=O)Nc2ccnn2-c2ccccc2)cc1,inactive
15,CO[Si](CCCOCC1CO1)(OC)OC (stereo not given),inactive
16,Nc1cc(=O)[nH]c(N)n1,inactive
17,CCN(CC)CCNC(=O)c1cc(S(C)(=O)=O)ccc1OC,inactive
18,Cc1cc2c(cc1S(N)(=O)=O)S(=O)(=O)CCC2,inactive
19,CC/C=C\CCOC(C)=O,inactive
20,Cc1cc(O)cc2c1O[C@](C)(CCC[C@H](C)CCC[C@H](C)CCCC(C)C)CC2,inactive

row,SMILES,Potency
1,CC(C)(C)c1nnc(NS(=O)(=O)c2ccccc2)s1,inactive
2,CS(=O)(=O)O,inactive
3,O=c1n(CCO)c(=O)n(CCO)c(=O)n1CCO,inactive
4,Cc1ccc(Cl)cc1Cl,inactive
5,CC(C[N+](C)(C)C)OC(N)=O (stereo not given),inactive
6,Cc1nc2c([nH]1)c(=O)n(C)c(=O)n2Cc1ccco1,inactive
7,FC1(F)C(F)(F)C(F)(F)C2(F)C(F)(F)C(F)(F)C(F)(F)C(F)(F)C2(F)C1(F)F (stereo not given),inactive
8,O=C1OC(=O)C2CCCCC12 (stereo not given),inactive
9,CCCCC(CC)COC(=O)c1ccccc1O (stereo not given),inactive
10,CC1(C)C(O)C(C)(C)C1O (stereo not given),inactive
11,CC(=O)OCC(CCn1cnc2cnc(N)nc21)COC(C)=O,inactive
12,CC(C)NC(=O)NC(C)C,inactive
13,O=C(O)COc1nn(Cc2ccccc2)c2ccccc12,inactive
14,CN1C(=O)N(C)C(O)C1O (stereo not given),inactive
15,O=C1CCCN1C1CCCCC1,inactive
16,CCn1ccnc1CC1COc2ccccc2O1 (stereo not given),inactive
17,N[C@H]1CN(c2c(F)cc3c(=O)c(C(=O)O)cn(C4C[C@H]4F)c3c2Cl)CC12CC2 (stereo not given in full),inactive
18,CCCCCSCCCCC,inactive
19,ClC(Cl)(Br)Br,inactive
20,N=C(N)c1ccc2cc(OC(=O)c3ccc(N=C(N)N)cc3)ccc2c1,inactive

# Experiment: qHTS assay to identify small molecule antagonists of the thyroid receptor (TR) signaling pathway (AID 743065); note: nearly all actives have a fitted effect of over 55% in size
# Settings: GH3.TRE-Luc, T3-stimulated luciferase inhibition, 23.5 h; series mostly up to 70.3 µM
# Method in brief: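 Antagonism measured as loss of luciferase signal in GH3 cells stably carrying a TRE-luciferase reporter, co-treated with compound and T3 (1 nM final) for 23.5 h at 37 C. Viability was read in the same well by CellTiter-Fluor.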
row,SMILES,Potency
1,NC(=O)Nc1ccccc1,inactive
2,CCCc1cc(C(N)=S)ccn1,inactive
3,CC(C(=O)O)c1ccc(CC2CCCC2=O)cc1 (stereo not given),inactive
4,CC(C)(C)NCCNC(C)(C)C,inactive
5,C=C1CC[C@H]2C[C@@H]1C2(C)C,inactive
6,OCCCC1CCCCC1,inactive
7,CCN1CCC[C@H]1CNC(=O)c1c(O)c(Cl)cc(Cl)c1OC,inactive
8,COCCCOCCCOC,inactive
9,CC(=O)Nc1ccc(S(N)(=O)=O)cc1,inactive
10,CN1CCC(=C2c3ccccc3CC(=O)c3sccc32)CC1,23.7 µM (active)
11,Cc1ccc(C#N)cc1,inactive
12,N=c1nc(N2CCCCC2)cc(N)n1O,inactive
13,CC(C)c1cc2c(cc1S(=O)(=O)O)[C@@]1(C)CCC[C@@](C)(C(=O)O)[C@@H]1CC2,inactive
14,Nc1ccc(S(=O)(=O)Nc2ccnn2-c2ccccc2)cc1,inactive
15,CO[Si](CCCOCC1CO1)(OC)OC (stereo not given),inactive
16,Nc1cc(=O)[nH]c(N)n1,inactive
17,CCN(CC)CCNC(=O)c1cc(S(C)(=O)=O)ccc1OC,inactive
18,Cc1cc2c(cc1S(N)(=O)=O)S(=O)(=O)CCC2,inactive
19,CC/C=C\CCOC(C)=O,inactive
20,Cc1cc(O)cc2c1O[C@](C)(CCC[C@H](C)CCC[C@H](C)CCCC(C)C)CC2,inactive

row,SMILES,Potency
1,CC(C)(C)c1nnc(NS(=O)(=O)c2ccccc2)s1,inactive
2,CS(=O)(=O)O,inactive
3,O=c1n(CCO)c(=O)n(CCO)c(=O)n1CCO,inactive
4,Cc1ccc(Cl)cc1Cl,inactive
5,CC(C[N+](C)(C)C)OC(N)=O (stereo not given),inactive
6,Cc1nc2c([nH]1)c(=O)n(C)c(=O)n2Cc1ccco1,inactive
7,FC1(F)C(F)(F)C(F)(F)C2(F)C(F)(F)C(F)(F)C(F)(F)C(F)(F)C2(F)C1(F)F (stereo not given),inactive
8,O=C1OC(=O)C2CCCCC12 (stereo not given),inactive
9,CCCCC(CC)COC(=O)c1ccccc1O (stereo not given),inactive
10,CC1(C)C(O)C(C)(C)C1O (stereo not given),inactive
11,CC(=O)OCC(CCn1cnc2cnc(N)nc21)COC(C)=O,inactive
12,CC(C)NC(=O)NC(C)C,inactive
13,O=C(O)COc1nn(Cc2ccccc2)c2ccccc12,inactive
14,CN1C(=O)N(C)C(O)C1O (stereo not given),inactive
15,O=C1CCCN1C1CCCCC1,inactive
16,CCn1ccnc1CC1COc2ccccc2O1 (stereo not given),inactive
17,N[C@H]1CN(c2c(F)cc3c(=O)c(C(=O)O)cn(C4C[C@H]4F)c3c2Cl)CC12CC2 (stereo not given in full),inactive
18,CCCCCSCCCCC,inactive
19,ClC(Cl)(Br)Br,inactive
20,N=C(N)c1ccc2cc(OC(=O)c3ccc(N=C(N)N)cc3)ccc2c1,inactive
